D3 ag = activates the human D3 dopamine receptor. P35462. D3R DiscoveRx beta-arrestin cells, luminescence, 90 min. max activation, %. hit rate 0.58% among 410,000; in the data active means max activation above about 30%; further: 0% is about no effect
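Cells at 1500/well, incubated overnight, then treated with pinned compounds (dopamine as control) for 90 min at 37 degrees C. DiscoveRx reagent added for 30 - 60 minutes at room temperature; luminescence read.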
ERG-DNA inh = ERG Ets/DNA interaction inhibition | AID 624246 | fluorescence polarization, His-ERG Ets domain / labelled DNA | Potency, µM (series often up to 76.9 µM), for inactives: top-dose FP activity, negative = inhibition, usual class: inhibitors | P11308 | hit rate 0.028% among 370,000; active means well fitted inhibition curve with a large enough effect in the polarisation, with a control signal flat; the % refers to the polarisation;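 further: polarization taken with two DNA probes labelled with fluorescein and Texas red; potency means the concentration at half of the fitted maximal effect; % of control where 0% means no effect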
Target sequence (P11308 whole entry, looked up, the tested form may be a part): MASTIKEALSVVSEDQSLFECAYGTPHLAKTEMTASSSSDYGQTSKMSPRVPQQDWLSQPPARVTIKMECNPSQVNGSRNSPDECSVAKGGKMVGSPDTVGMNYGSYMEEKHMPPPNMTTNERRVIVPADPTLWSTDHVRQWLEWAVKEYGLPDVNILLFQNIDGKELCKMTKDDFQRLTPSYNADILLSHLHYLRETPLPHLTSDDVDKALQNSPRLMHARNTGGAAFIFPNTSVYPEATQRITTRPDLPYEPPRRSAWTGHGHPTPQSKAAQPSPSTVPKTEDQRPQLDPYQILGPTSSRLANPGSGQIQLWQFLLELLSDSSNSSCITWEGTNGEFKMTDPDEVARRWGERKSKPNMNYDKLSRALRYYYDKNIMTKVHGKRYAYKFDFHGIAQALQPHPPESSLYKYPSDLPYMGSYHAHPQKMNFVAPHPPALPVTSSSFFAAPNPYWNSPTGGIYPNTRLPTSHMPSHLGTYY
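His-tagged ERG Ets domain (1 uM in the protein solution; 300mM KCl, 50mM Tris-HCl, 1mM EDTA, 1mM DTT, pH 7.5) received compound, then a probe mix of 5 nM fluorescein-DNA and 100nM Texas-615-DNA. Fluorescence polarization was read for both dyes.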
D3 antag = D3 dopamine receptor (human) antagonism | hit rate 2.5% among 360,000 | P35462 | D3R cells, DiscoveRx beta-arrestin luminescence, antagonist mode; active compounds read low | max response, negative = inhibition, % | AID 652054; in the data active means max response below about -50%; further: on the % scale 0 is the no-effect control and ±100 the full control effect
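Cells plated overnight at 1500 cells/well, then exposed to library compounds with dopamine controls for 90 minutes at 37 degrees C. DiscoveRx reagent added for 30–60 minutes at room temperature; luminescence read, quantitative HTS format.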
D1 PAM = human D1 dopamine receptor positive modulation; potentiation, % at 10 µM; P21728; hit rate 0.036% among 360,000; AID 504651; HEK293 TREx D1 cells, calcium flux, dopamine EC20 potentiation; in the data active means potentiation above about 30%; further: 0% is about no effect
D1 ag = activates the human D1 dopamine receptor; P21728; HEK293 T-REx D1 cells, calcium flux, agonist mode; activation, % at 2 µM; hit rate 1% among 360,000; in the data active means activation above about 30%; further: 0% is about no effect
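Inducible HEK293 T-REx D1 cells, force-coupled to calcium signalling, were plated at 4000 cells/well with tetracycline and held overnight at 30 C. After no-wash calcium dye loading, compound-evoked calcium rise over 180 s flagged agonists.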
D1 antag = antagonists of human D1 dopamine receptor | P21728 | HEK293 TREx D1 cells, calcium flux, dopamine EC80; active compounds read low | activity change, negative = inhibition, % at 10 µM | hit rate 3.2% among 360,000 | AID 504652; in the data active means activity change below about -30%; further: on the % scale 0 is the no-effect control and ±100 the full control effect
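After overnight tetracycline induction at 30 C, force-coupled D1 HEK293 cells took up a no-wash calcium dye at room temperature. Compounds were added and monitored 180 s, and the response to EC80 dopamine was then recorded.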
An asterisk follows results filed as active; ? = inconclusive; . = no result given. Shown are actives, neighbours in structure and some others; about 6.1% of the full set was active somewhere.

SMILES | D3 ag | ERG-DNA inh | D3 antag | D1 PAM | D1 ag | D1 antag
Cc1ccc2[nH]c3nc(SCCN4CCOCC4)nnc3c2c1 | -3.3 | -11.3% | -57.4* | -1.7 | 0.6 | 5.5
COc1cccc(C(=O)NC2CCN(CC(=O)Nc3c(C)cc(C)cc3C)CC2)c1 | . | . | . | -6.3 | -0.1 | -12.7
COc1ccc(NC2=NC(=S)N(c3ccccc3C)C23CCCCC3)cc1 | -6.0 | -6.9% | 0.0 | -0.8 | 2.6 | 8.9
O=C(CCN1C(=O)c2ccccc2C1=O)N1CCCCCC1 | -2.6 | -2.4% | -50.6* | 1.5 | 2.3 | 24.6
O=C(Nc1ccc(C(F)(F)F)cc1)N1CCC(N2CCCCC2)CC1 | -11.9 | 5.1% | . | -2.3 | 14.1 | 8.3
Cc1ccc(C(=O)Nc2cccnc2)cc1S(=O)(=O)N1CCCC1 | 3.5 | 7.2% | -2.8 | 0.3 | 6.5 | 1.6
Cc1onc(-c2ccccc2Cl)c1C(=O)NCCn1c(C)cc2ccccc21 | 1.1 | 31.6µM* | 11.1 | -7.2 | 3.3 | 16.9
CCCN(CCC)C(=O)C1CCC(CNS(=O)(=O)c2cccc3nsnc23)CC1 (stereo not given) | -10.5 | 15.0% | -2.3 | -5.8 | 1.3 | -1.4
Cc1ccc(/C=N\NC(=O)c2csnn2)cc1 | -9.9 | -1.4% | -53.1* | -0.2 | -1.1 | -5.7
Oc1c(C(c2ccccn2)N2CCCCC2)cc(Cl)c2cccnc12 (stereo not given) | -21.5 | 2.0% | -76.3* | 5.8 | 1.6 | -0.3
Cc1nc(C/C(=N\N)c2ccc(O)cc2O)cs1 | -6.9 | 3.4% | 6.0 | -2.8 | 3.5 | -31.6*
Cc1ccc2oc(=O)c3cnn(CC(=O)NCCCOC(C)C)c3c2c1 | 1.6 | -14.3% | -84.2* | . | 0.5 | 1.3
CCOC(=O)[C@]12CCC=C1N(Cc1cccc3ccccc13)C(=O)[C@H](CC(=O)N1CCN(C(=O)c3ccco3)CC1)C2 | -2.3 | . | -21.5 | . | . | .
CCOC(=O)c1c(C)n(C)c2ccc(OCC(O)CN3CCC(C)CC3)cc12 (stereo not given) | -20.7 | 4.0% | -102.4* | . | 1.7 | -5.2
COc1ccc(/C=C(\C#N)C(=O)NCc2cccs2)cc1OC | -5.3 | 1.3% | 10.8 | 0.5 | 0.5 | -34.4*
Cc1ccc(NC(=O)C2CC2C)c(Cl)c1 (stereo not given) | -10.3 | -1.1% | -13.4 | -3.0 | -4.4 | 3.0
CC(C)(C)OC(=O)N1CCCN(C(=O)Nc2ccc(C(F)(F)F)cc2)CC1 | -8.2 | 1.3% | 8.0 | -4.0 | 3.5 | -31.2*
Cc1ccc(-c2noc(C3CCCN(C(=O)c4cccc(F)c4)C3)n2)cc1 (stereo not given) | 4.7 | 7.6% | -6.0 | 0.9 | 11.5 | -31.1*
Cc1ccc(CNc2nc3c(S(=O)(=O)c4ccccc4)nnn3c3ccsc23)cc1 | -16.0 | 0.5% | . | -0.1 | 2.7 | 6.7
Cc1ccc(NC(=O)CN(C)CC(=O)Nc2ccccc2C(=O)Nc2ccccc2)cc1 | -2.0 | -2.0% | -3.4 | -5.5 | 1.7 | -14.4
C[C@@H]1CN([C@H](C)CO)C(=O)CCCn2nncc2CO[C@H]1CN(C)S(=O)(=O)c1ccc(F)cc1 | -9.0 | . | ? | . | . | .
Cc1ccc(C(=O)CSC2=C(C#N)C(c3ccco3)C3=C(CCCC3=O)N2)cc1 (stereo not given) | -3.9 | -3.5% | -27.4 | -6.0 | 4.3 | -36.6*
COc1ccc(/C=C/C(=O)N2c3ccccc3Sc3ccc(C(F)(F)F)cc32)cc1 | 0.8 | 3.9% | -6.2 | -8.4 | 12.8 | -39.9*
Cc1cc2nc(-c3ccc4c(c3)CCC4)ccn2n1 | 5.7 | -2.7% | 0.0 | 6.3 | 3.0 | 1.0
O=C(/C(=C\c1ccccc1)c1nc2ccccc2[nH]1)c1ccc(Cl)cc1 | -2.7 | -5.6% | -71.5* | -8.3 | 2.8 | 3.6
SMILES | D3 ag | ERG-DNA inh | D3 antag | D1 PAM | D1 ag | D1 antag
Cc1ccc(NC(=S)N(CCN(C)C)C(C)c2ccco2)cc1Cl (stereo not given) | -0.7 | -20.7% | 0.3 | -8.4 | 6.1 | -14.4
N#Cc1nc(-c2ccccc2)oc1N1CCC(C(N)=O)CC1 | -15.4 | 3.6% | -17.8 | -1.5 | 0.9 | 0.9
CC(NCC(=O)NCC(=O)Nc1ccc(F)cc1)c1cccc(C(F)(F)F)c1 (stereo not given) | -35.1 | -8.2% | -29.9 | . | . | .
CCNC(=O)COC(=O)c1cc(C)n(-c2ccccc2)c1C | 3.3 | 4.0% | 7.7 | -0.2 | 8.1 | -54.8*
CCOc1cccc2sc(N(CCCN(C)C)C(=O)c3ccc(C(=O)c4ccccc4)cc3)nc12 | -16.0 | 10.1% | -27.9 | -1.9 | 42.6* | -32.9*
CCS(=O)(=O)C(=C1Nc2ccccc2N1)S(=O)(=O)CC | -3.8 | 0.1% | 17.2 | -4.8 | 0.5 | 0.5
Nc1nnc(N2CCCCC2)s1 | 4.0 | 0.6% | -18.3 | 1.2 | 2.4 | 5.8
COc1ccc(C(C)(NC(C)=O)c2nc(-c3ccc(F)cc3OC)cs2)cc1 (stereo not given) | -0.1 | . | 0.0 | . | . | .
Cc1ccc2nc(-c3cccc(N)c3)oc2c1 | 4.8 | . | 9.1 | 0.7 | 0.4 | 3.1
OCC1(Cc2ccccc2)CCCN(Cc2c[nH]c3ccccc23)C1 (stereo not given) | -30.0 | -9.8% | -56.6* | -2.4 | 14.3 | 12.0
CCOc1ccc(C(=O)NC(=S)Nc2cccc(NC(=O)c3ccco3)c2)cc1[N+](=O)[O-] | -7.6 | -16.2% | -68.6* | -6.4 | 1.1 | -18.3
COc1ccc(C(CC(=O)N2CCCC2)c2c(OC)cc(OC)c3c(-c4ccccc4)cc(=O)oc23)cc1 (stereo not given) | -3.8 | -6.3% | 1.6 | -3.4 | 0.4 | -1.0
CCOc1ccc(CO[C@@H]2O[C@H](CO)[C@@H](O)[C@H](O)[C@H]2NC(C)=O)cc1OC | 11.6 | -0.7% | 20.5 | 4.5 | 4.0 | -2.7
CN1C(=O)c2ccccc2Sc2ccc(NC(=O)NCc3ccc(Cl)cc3)cc21 | -7.7 | -4.2% | . | -1.8 | -1.2 | 1.8
COCC1CCN(Cc2cn[nH]c2-c2ccc(OC)cc2F)C1 (stereo not given) | -6.9 | 2.1% | -11.3 | -2.6 | 2.7 | -6.5
CCC(Sc1nc(C)cc(C)n1)C(=O)Nc1cc(C)on1 (stereo not given) | -0.2 | -3.1% | -52.8* | 1.9 | 1.0 | 8.9
CN1CCN(CCCNC(=O)C2CC(=O)N(C3CCCCC3)C2)CC1 (stereo not given) | 4.1 | 0.2% | 15.5 | -0.1 | 2.3 | -5.7
Cc1nn(-c2ccccn2)c(N)c1N=O | -3.9 | -2.3% | 4.1 | -0.9 | -0.3 | -25.3
Cc1ccc(CNC(=O)c2ccc3c(c2)c(C)c(C)n3Cc2ccccc2)o1 | -17.1 | 0.4% | . | -7.4 | 5.2 | -28.0
COc1ccc(N(C)S(=O)(=O)c2cccc(C(=O)Nc3ccc4c(c3)OCCO4)c2)cc1 | -15.3 | -2.3% | 21.7 | -11.2 | -1.1 | -34.9*
CCN(C(=O)CSc1nc2scc(-c3ccccc3)c2c(=O)n1C)C1CCS(=O)(=O)C1 (stereo not given) | 2.3 | -12.9% | 10.9 | . | . | .
O=C(Nc1ccc(N2CCCC2)c(Cl)c1)c1cccs1 | -1.2 | 1.5% | -16.6 | -5.6 | 4.0 | -31.7*
O=C(NCC1CCCO1)c1cccc(NC(=O)c2ccccc2)c1 (stereo not given) | 2.5 | 24.5% | -4.7 | 3.4 | 2.5 | -31.1*
C[C@H](CO)N1C[C@H](C)[C@@H](CN(C)S(=O)(=O)c2ccccc2)Oc2ccc(NC(=O)Nc3ccc4c(c3)OCO4)cc2C1=O | 0.2 | -2.5% | 8.7 | . | . | .

Source: PubChem (National Center for Advancing Translational Sciences (NCATS))
